Most compounds without a hit are left out; they make up all but 1% or so of the library.
RXFP1 antagonist: blocks the human relaxin receptor RXFP1 | activity change, negative = inhibition, % at 57.5 µM | actives 0.59% (n = 350,000) | HEK293-RXFP1, relaxin-stimulated cAMP HTRF, 30 min; hits give low values;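 active means activity change of -60% or lower, but not beyond a set lower limit; inconclusive means change between -60% and -40%, or beyond the set limit; inactive means change above -40%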; further: on the % scale 0 is the no-effect control and ±100 the full control effect
Target sequence (Q9HBX9 whole entry, looked up): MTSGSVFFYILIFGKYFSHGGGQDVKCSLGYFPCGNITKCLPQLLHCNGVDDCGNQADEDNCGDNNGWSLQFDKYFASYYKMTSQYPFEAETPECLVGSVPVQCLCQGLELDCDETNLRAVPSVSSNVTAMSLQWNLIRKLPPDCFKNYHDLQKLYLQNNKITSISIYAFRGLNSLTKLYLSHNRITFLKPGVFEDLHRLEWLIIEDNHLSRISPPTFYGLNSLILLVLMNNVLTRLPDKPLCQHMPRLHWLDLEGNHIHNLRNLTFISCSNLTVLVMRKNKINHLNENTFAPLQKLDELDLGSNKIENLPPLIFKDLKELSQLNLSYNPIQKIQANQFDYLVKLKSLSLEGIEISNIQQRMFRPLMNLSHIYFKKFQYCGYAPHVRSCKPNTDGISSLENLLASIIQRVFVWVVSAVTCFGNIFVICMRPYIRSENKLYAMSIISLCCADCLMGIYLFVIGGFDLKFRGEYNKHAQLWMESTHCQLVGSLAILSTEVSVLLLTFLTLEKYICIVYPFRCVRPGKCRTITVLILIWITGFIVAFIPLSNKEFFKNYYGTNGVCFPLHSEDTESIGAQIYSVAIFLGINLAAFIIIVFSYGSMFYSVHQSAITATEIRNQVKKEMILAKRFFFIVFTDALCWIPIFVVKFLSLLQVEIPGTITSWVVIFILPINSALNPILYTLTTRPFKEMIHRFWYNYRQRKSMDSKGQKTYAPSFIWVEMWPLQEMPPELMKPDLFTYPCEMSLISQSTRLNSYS
RXFP1 agonist: activates the human relaxin receptor RXFP1; Q9HBX9; HEK293T-RXFP1 cAMP TR-FRET, 30 min; response scale: percent of porcine relaxin response, buffer zero; Potency, µM (titrated, usually from 57.5 µM), without a hit: at the highest dose activation, usual class: activators; actives 0.3% (n = 370,000); further: potency means the concentration at half of the fitted maximal effect; on the % scale 0 is the no-effect control and ±100 the full control effect; nearly all actives have a fitted effect of over 60% in size
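cAMP rise read by TR-FRET after 30 min, 37C compound exposure (up to 58 uM) in RXFP1-transfected HEK293 cells with Ro 20174 present. EC50 from Hill-equation fits, with 29 nM porcine relaxin as 100% and buffer as basal.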
PTHR1 agonist: PTHR1 (human) receptor agonism. Q03431. Potency, µM (series often up to 115 µM), inactives show at the highest dose activation, hits mostly activators. HEK293 GP2 PTHR1 cells, GloSensor cAMP luminescence, 1 h. actives 0.075% (n = 410,000). AID 743266; further: potency means the concentration at half of the fitted maximal effect; nearly all actives have a fitted effect of over 55% in size
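HEK-293-derived GP2 cells expressing PTHR1 and a GloSensor cAMP reporter, 3,000/well, plated overnight, given luciferin plus IBMX (each 0.5 mM as added) for 1 h at 37 °C, then compound for 1 h at 37 °C. Luminescence was read after 15 min at room temperature.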
gsp antagonist: gsp mutant antagonism. gsp-mutant cells, cAMP HTRF, 30 min. Potency, µM (doses to about 76.9 µM), without a hit: top-dose activity change, negative = inhibition, most hits filed as inhibitors. actives 0.4% (n = 340,000). AID 624288; calls by dose curve; cell line not stated here;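 further: intracellular cAMP measured with PDE inhibitor Ro 20-1724 present during compound exposure; potency means the concentration at half of the fitted maximal effect; on the % scale 0 is the no-effect control and ±100 the full control effect; nearly all actives have a fitted effect of over 65% in size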
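HTRF cAMP measurement after 30 min RT detection following 30 min, 37C compound treatment alongside […] (added as 300 uM solution) in G418-selected cells seeded at 2000/well and grown 16–24 h.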
gsp ag: gsp mutant agonism; gsp mutant cells, cAMP HTRF, 30 min; Potency, µM (series often up to 76.9 µM), inactives show at the highest dose activation (cAMP increase), actives largely listed as activators; actives 0.13% (n = 340,000); active means well fitted activation curve with a large enough effect; inconclusive means small, poorly fitted or top-dose-only effect, or another doubt; inactive means no such curve, though single readings can be large or run the other way; cell line not stated here;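 further: phosphodiesterase inhibitor Ro 20-1724 added with compounds to block cAMP breakdown; potency means the concentration at half of the fitted maximal effect; nearly all actives have a fitted effect of over 60% in size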
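Cells stably selected in G418 were plated at 2000/well, grown 16-24 hr, then given compounds in DMSO with the PDE inhibitor […] (300 uM solution added) for 30 min at 37C; cAMP was read by HTRF.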
* marks the source's active call; other numbers are inactive results; i = inactive; ? = inconclusive; · = no result given; ! = not confirmed by another sample; [ ] = dose if it differs, or a comment. Unless noted, the call rests on the fitted dose curve; in most records, active means well fitted curve in the direction sought with a large enough effect; inconclusive means small, poorly fitted or top-dose-only effect, or another doubt; inactive means no such curve, though single readings can be large; an effect the other way counts as inactive or inconclusive.

SMILES	RXFP1 antagonist	RXFP1 agonist	PTHR1 agonist	gsp antagonist	gsp ag
CCOC(=O)c1ccc(NC(=O)C2CCCN(c3cnccn3)C2)cc1 (centres undefined)	-61*!	-2%	-1%	-4%	-2%
CC(=O)Nc1cccc(C(=O)NNC(=O)c2ccc(NS(=O)(=O)c3cccs3)cc2)c1	7	·	-12%	·	-69%
O=C(COC(=O)CNS(=O)(=O)c1ccc(Br)cc1Cl)NC1CCCC1	-93*	1%	?	-6%	-31%[15.4 µM]
CCCC(=O)OCCNc1cc(Sc2nccn2C)c2nonc2c1[N+](=O)[O-]	-81*	10%	i	-19%	-10%
COc1cccc(CNC(=O)c2cc3n(n2)CCCN(Cc2ccc(C)cc2)C3=O)c1OC	-5	0%	-8%	·	·
COc1ccccc1OCC(=O)N(Cc1ccco1)Cc1ccccc1F	-62*	-2%	i	·	·
COc1ccccc1NC(=O)C1=C(C)Nc2c(C(=O)Nc3cccc(C)c3)cnn2C1c1ccccc1Cl (centres undefined)	-1	-1%	8%	·	·
Cn1c(=O)n(C)c2cc(N3CCOCC3)c(NC(=O)c3ccccc3Br)cc21	2	3%	?	·	·
CC(=O)Oc1c(I)cc(I)cc1C(=O)Nc1ccc(Cl)cc1	-96*	4%	-90%	35µM*	7%[15.4 µM]
COc1c2c(nc3occc13)C(CC=C(C)C)(OC)C(=O)C=C2 (centres undefined)	-62*	0%	-36%	-4%	-3%[15.4 µM]
COc1cccc2c(=O)cc(C)n(CC(=O)Nc3ccc(C)c(C)c3)c12	-16	-1%	-76%[57.5 µM]	-23%	37%
O=C(CSc1n[nH]c(=O)n1C1CC1)Nc1ccc(F)c(Cl)c1	-78*	·	-7%	-1%	23%
COc1ccc(CCNC(=O)c2ccc(-c3ccc([N+](=O)[O-])cc3Cl)o2)cc1OC	6	0%	-54%	32µM*	-36%
COc1ccc(S(=O)(=O)NCC(c2ccco2)S(=O)(=O)c2cccs2)cc1OC (centres undefined)	-3	3%	i	·	·
CC(C)CCC(O)(c1ccccc1)C(CN1CCOCC1)c1ccccc1 (centres undefined)	-80*	-1%	-23%	-5%	-4%[15.4 µM]
COc1ccc(OCC(=O)NNC(=O)C2CCN(c3ncnc4sc(C)c(C)c34)CC2)cc1	-11	0%	-70%	?	-25%
CCOC(=O)COc1ccc2ccccc2c1/C=C/[N+](=O)[O-]	?	2%	-45%	8%	0%
O=C(CCCn1c(=S)[nH]c2ccsc2c1=O)NCc1ccco1	-78*	7%	i	-11%	15%
Cc1cccc(OCCc2c(C)[nH]c(=S)[nH]c2=O)c1	-118*	3%	-6%	8%	-8%[15.4 µM]
CN1CCCC(CC2Oc3ccccc3Sc3ccccc32)C1 (centres undefined)	-81*	-1%	i	23%	-14%[15.4 µM]
CC(C)c1ccc(Nc2ncnc3c2c(-c2ccccc2)cn3-c2ccccc2)cc1	10	5%	i	·	·
CCCCc1nn2c(=O)cc(COC(=O)c3cccs3)nc2s1	·	1%	-17%	·	·
O=[N+]([O-])c1cccc(-c2csc(N/N=C/c3cccc(O)c3)n2)c1	-67*	0%	-50%	-15%	2%[15.4 µM]
CCC[C@@H](NS(=O)(=O)c1ccc(C)cc1)C(=O)Oc1ccc2c3c(c(=O)oc2c1)CCC3	2	0%	-46%	28µM*	?
COc1ccc(CC(=O)NNC(=O)c2ccccn2)cc1	-61*	2%	-3%	6%	-38%
SMILES	RXFP1 antagonist	RXFP1 agonist	PTHR1 agonist	gsp antagonist	gsp ag
CN(c1cccc(NC(=O)c2ccc(N(C)S(=O)(=O)c3ccccc3)cc2)c1)S(C)(=O)=O	-6	4%	-48%	25µM*	-28%
O=C(c1ccc(Oc2ccccc2)cc1)C1CCCN(C(=O)c2cnccn2)C1 (centres undefined)	-13	-1%	-15%	-16%	2%[15.4 µM]
O=C(N/N=C\c1cn(-c2ccccc2)nc1-c1ccccc1)c1ccc(Br)o1	·	-3%	-15%	?	6%
Cc1cccc(CCNC(=O)c2nn(C)c3c2CSc2ccccc2-3)c1	12	-1%	-48%	·	·
CC(=O)N1CCN(c2cc(N3CCCC3)c(F)cc2[N+](=O)[O-])CC1	-39	0%	?	-15%	15%
Clc1ccc(Nc2nnc(Cc3ccncc3)c3ccccc23)cc1	-22	·	·	·	·
COc1cccc2cc(-c3nc(Nc4cccc(C)c4C)sc3C)c(=O)oc12	-5	0%	-7%	·	·
CCN(Cc1ccc2c(c1)OCCO2)C(=O)CSc1nc(C)nc2sc(C)c(C)c12	-16	2%	-39%	50µM*	-75%
COc1cccc(-c2noc(C3CCCN(C(=O)c4ccccc4OC)C3)n2)c1 (centres undefined)	-4	0%	-55%	35µM*	0%
Cc1ccc(/C=C2/SC(=S)N(c3ccc(S(=O)(=O)Nc4nccs4)cc3)C2=O)cc1	-67*	23%	-33%	32µM*	2%[15.4 µM]
Cc1cc2c(cc1C)/C(=N/NC(=O)c1ccccn1)CCC2	-93*	-1%	i	-16%	-13%[15.4 µM]
CC(=O)c1ccccc1NS(=O)(=O)c1cc2c(cc1C)NC(=O)CO2	-13	26%	-3%	·	·
COc1ccc(CCNC(=O)c2ccc(N(C)S(=O)(=O)c3ccc(C)cc3)cc2)cc1OC	-2	1%	-39%	28µM*	6%
Cc1c(C(=O)NN2CCCCC2)nn(-c2ccc(Cl)cc2Cl)c1-c1ccc(Cl)cc1	-71*	·	·	·	·
O=C1C2CC=CCC2C(=O)N1c1ccc(NCCc2ccc(O)cc2)c([N+](=O)[O-])c1 (centres undefined)	-6	0%	-52%	32µM*	10%[15.4 µM]
O=C(CSc1ncc2c(n1)-c1ccc(Cl)cc1N(Cc1ccccc1)S2(=O)=O)Nc1ccc(F)c(F)c1	-7	12%	-13%	·	·
CCOC(=O)C1CCN(C(=O)c2oc3ccc(S(=O)(=O)N4CC(C)CC(C)C4)cc3c2C)CC1 (centres undefined)	-5	2%	-31%	-18%	-1%
CCOC(=O)CC(NC(=O)CCc1c(C)nc2c(-c3ccccc3)c(C)nn2c1C)c1ccc(OC(C)C)cc1 (centres undefined)	·	-1%	-64%	·	·
COc1ccccc1NC(=O)Nc1nc(CC(=O)NCc2ccc(F)cc2)cs1	-76*	-2%	-23%	?	-2%
Cc1ccc(S(=O)(=O)c2nc(-c3ccco3)oc2N2CCC(C)CC2)cc1	-63*	-4%	-47%	-5%	-5%[15.4 µM]
COC(=O)C1=C(C)OC(N)=C(C#N)C1c1ccc(OC)c(CSc2ccccn2)c1 (centres undefined)	2	2%	-10%[57.5 µM]	50µM*	8%
CCOC(=O)c1ccc(OCCN2C[C@H](O)[C@@H](O)[C@H](O)[C@H]2CO)cc1	-6	·	·	·	·
COc1ccc(-c2cc3nc4n(c(=O)c3s2)CCCCC4)cc1	-6	6%	-20%	-11%	?
CCOC(=O)c1ccc2c(c1)N(Cc1ccc(F)cc1Cl)C(=O)c1ccccc1S2	-8	-1%	i	·	·
COCCCn1c(=O)/c(=C\c2cccc(OC)c2OC)s/c1=C(/C#N)C(=O)Nc1ccc(C(=O)O)cc1	15	4%	-33%	14µM*	0%
